About 83,000 compounds went through this panel and 20% of them were active in at least one assay; those are over-represented in the sample as a whole.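 Single-dose data. Exposure time 48 hours. Values below 10 considered active.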 Activity calls are given as the source filed them.
What was measured:
Assay in all cases: NCI-60 one-dose screen, 48 h (100 = growth as untreated, 0 = no growth, -100 = all killed)
Conditions in all cases: 10 µM unless noted
HCT-15 colon = system: HCT-15 colon
HT29 colon = system: HT29 colon
SNB-75 CNS = system: SNB-75 CNS
SNB-19 CNS = system: SNB-19 CNS
U251 CNS = system: U251 CNS
PC-3 prostate = system: PC-3 prostate
SK-MEL-5 melanoma = system: SK-MEL-5 melanoma
UACC-62 melanoma = system: UACC-62 melanoma
LOX IMVI melanoma = system: LOX IMVI melanoma
SK-MEL-28 melanoma = system: SK-MEL-28 melanoma
SK-MEL-2 melanoma = system: SK-MEL-2 melanoma
EKVX NSCLC = system: EKVX NSCLC
SN12C renal = system: SN12C renal
UO-31 renal = system: UO-31 renal
TK-10 renal = system: TK-10 renal
ACHN renal = system: ACHN renal
CAKI-1 renal = system: CAKI-1 renal
A498 renal = system: A498 renal
CCRF-CEM leukemia = system: CCRF-CEM leukemia
MOLT-4 leukemia = system: MOLT-4 leukemia

Measured: growth

COC12C=C/C(=C(/C(=O)OCc3csc(SC)n3)C(=O)CCCCCCCCC3(OC)C=C/C(=C(/C(=O)OCc4cnc(SC)s4)C(=O)CCCCCCCC1)O3)O2 (stereo not given)
inactive: HCT-15 colon 76.8% | HT29 colon 27.5% | SNB-75 CNS 98.3% | SNB-19 CNS 47.3% | U251 CNS 36.9% | PC-3 prostate 27.4% | SK-MEL-5 melanoma 11.3% | SK-MEL-28 melanoma 36.3% | SK-MEL-2 melanoma 55.8% | EKVX NSCLC 33.5% | SN12C renal 28.9% | UO-31 renal 43.5% | TK-10 renal 47.6% | CAKI-1 renal 68% | A498 renal 34.9% | CCRF-CEM leukemia 14.6%
active: UACC-62 melanoma 6.98% | LOX IMVI melanoma -22.9% | ACHN renal 6% | MOLT-4 leukemia 1.34%

CC1(C)CC[C@]23CC[C@]4(C)[C@H](CC[C@@H]5[C@@]6(C)CCNCC(C)(C)[C@@H]6CC[C@]54C)[C@H]2[C@H]1OC3
inactive: HCT-15 colon 54.2% | HT29 colon 18.6% | SNB-75 CNS 96.8% | SNB-19 CNS 103% | U251 CNS 70% | PC-3 prostate 65.8% | SK-MEL-5 melanoma 96.2% | UACC-62 melanoma 94.4% | LOX IMVI melanoma 83.8% | SK-MEL-28 melanoma 99.9% | SK-MEL-2 melanoma 99.1% | EKVX NSCLC 109% | SN12C renal 89.6% | UO-31 renal 99.5% | TK-10 renal 108% | ACHN renal 106% | CAKI-1 renal 93.9% | A498 renal 117% | CCRF-CEM leukemia 70.8% | MOLT-4 leukemia 58.7%

O=C1/C(=C/c2ccc(Cl)cc2)CN(C(=O)C(Cl)Cl)C/C1=C\c1ccc(Cl)cc1
active: HCT-15 colon -70% | HT29 colon -31% | SNB-75 CNS -84% | SNB-19 CNS -92% | U251 CNS -94.3% | PC-3 prostate -38.4% | SK-MEL-5 melanoma -89.3% | UACC-62 melanoma -59.6% | LOX IMVI melanoma -93.1% | SK-MEL-28 melanoma -81.5% | SK-MEL-2 melanoma -15% | EKVX NSCLC -60% | SN12C renal -75.7% | UO-31 renal -99.7% | TK-10 renal -83.7% | ACHN renal -100% | CAKI-1 renal -71% | A498 renal -95.8% | CCRF-CEM leukemia 7% | MOLT-4 leukemia -12.5%

O=c1oc2c(cc1-c1ccccc1)c[n+]([O-])c1ccccc21
inactive: HCT-15 colon 103% | HT29 colon 103% | SNB-75 CNS 93% | SNB-19 CNS 97.9% | U251 CNS 97.9% | PC-3 prostate 97% | SK-MEL-5 melanoma 98.1% | UACC-62 melanoma 97.4% | LOX IMVI melanoma 101% | SK-MEL-28 melanoma 109% | SK-MEL-2 melanoma 109% | EKVX NSCLC 98.1% | SN12C renal 97.2% | UO-31 renal 90.4% | TK-10 renal 107% | ACHN renal 97.3% | CAKI-1 renal 90.6% | A498 renal 105% | CCRF-CEM leukemia 101% | MOLT-4 leukemia 102%

Cn1cc(-c2nc3c(F)cc4[nH]ncc4c3c3c2CCCC3)c(C(F)(F)F)n1
inactive: HCT-15 colon 23.7% | HT29 colon 37.1% | SNB-75 CNS 22.5% | SNB-19 CNS 75.3% | U251 CNS 59.8% | SK-MEL-5 melanoma 40.2% | UACC-62 melanoma 29.5% | LOX IMVI melanoma 28.7% | SK-MEL-28 melanoma 51% | SK-MEL-2 melanoma 49.2% | EKVX NSCLC 38.3% | SN12C renal 49.4% | UO-31 renal 18.1% | TK-10 renal 24.7% | ACHN renal 28.4% | CAKI-1 renal 18.6%
active: PC-3 prostate 0.262% | A498 renal -15.1% | CCRF-CEM leukemia -8.03% | MOLT-4 leukemia -18.9%

COC(=O)Cn1c2c(c3c(OC)cccc31)C(=O)c1ccccc1-2
inactive: HCT-15 colon 101% | HT29 colon 95.8% | SNB-75 CNS 90.8% | SNB-19 CNS 90.5% | U251 CNS 89.9% | PC-3 prostate 87.4% | SK-MEL-5 melanoma 102% | UACC-62 melanoma 93.3% | LOX IMVI melanoma 91.8% | SK-MEL-28 melanoma 97.1% | SK-MEL-2 melanoma 109% | EKVX NSCLC 103% | SN12C renal 91.4% | UO-31 renal 82.5% | TK-10 renal 115% | ACHN renal 94.9% | CAKI-1 renal 110% | A498 renal 101% | CCRF-CEM leukemia 81.4% | MOLT-4 leukemia 83.8%

O=C(NCc1ccc(Cn2c(=O)sn(-c3ccccc3)c2=O)cc1)OCc1ccc2cccc(O)c2n1
inactive: SNB-19 CNS 44.7% | A498 renal 39.3%
active: HCT-15 colon -30.3% | HT29 colon -52.7% | SNB-75 CNS -22.6% | U251 CNS 9.01% | PC-3 prostate -68.9% | SK-MEL-5 melanoma -84.7% | UACC-62 melanoma -61.9% | LOX IMVI melanoma -95.3% | SK-MEL-28 melanoma -62.3% | SK-MEL-2 melanoma -5.7% | EKVX NSCLC -35.9% | SN12C renal -46.1% | UO-31 renal -99.6% | TK-10 renal -81.2% | ACHN renal -99.9% | CAKI-1 renal -85.9% | CCRF-CEM leukemia 0.307% | MOLT-4 leukemia -24.8%

COc1ccc(C(=O)Nc2ncc(Cc3ccc(Cl)cc3)s2)cc1
inactive: SNB-75 CNS 20% | SNB-19 CNS 23.9% | U251 CNS 25.2% | PC-3 prostate 22.7% | UACC-62 melanoma 33.5% | LOX IMVI melanoma 19.8% | SK-MEL-28 melanoma 52.3% | SK-MEL-2 melanoma 23.9% | EKVX NSCLC 36.5% | SN12C renal 24.8% | UO-31 renal 37.4% | TK-10 renal 58.9% | ACHN renal 25.6% | CAKI-1 renal 18.4% | CCRF-CEM leukemia 14.5% | MOLT-4 leukemia 12.3%
active: HCT-15 colon 8.72% | HT29 colon 6.03% | SK-MEL-5 melanoma -1.16% | A498 renal -18.5%

CN(C)CCCn1c2c(c3cnccc3c1=O)C(=O)c1ccccc1-2
active: HCT-15 colon -3.54% | HT29 colon -2.38% | SNB-19 CNS 1.02% | U251 CNS 0.151% | PC-3 prostate -5.36% | SK-MEL-5 melanoma -75.8% | UACC-62 melanoma -64.6% | LOX IMVI melanoma -44.9% | SK-MEL-28 melanoma -28.1% | SK-MEL-2 melanoma -13.5% | SN12C renal 1.1% | UO-31 renal -39% | TK-10 renal 3.67% | ACHN renal -25.9% | CAKI-1 renal 1% | CCRF-CEM leukemia 9.81% | MOLT-4 leukemia -2.22%
inactive: SNB-75 CNS 10.6% | EKVX NSCLC 40.9% | A498 renal 25.8%

O=c1oc2ccccc2cc1-c1nn(-c2ccccc2)cc1-c1nn[nH]n1
inactive: HCT-15 colon 100% | HT29 colon 104% | SNB-75 CNS 76.2% | SNB-19 CNS 98% | U251 CNS 104% | PC-3 prostate 91.5% | SK-MEL-5 melanoma 102% | UACC-62 melanoma 93.3% | LOX IMVI melanoma 89% | SK-MEL-28 melanoma 107% | SK-MEL-2 melanoma 104% | EKVX NSCLC 99.4% | SN12C renal 96.2% | UO-31 renal 78.4% | TK-10 renal 101% | ACHN renal 99.9% | CAKI-1 renal 87.6% | A498 renal 95.1% | CCRF-CEM leukemia 104% | MOLT-4 leukemia 99%

c1cc(OCCCCCOc2cccc(-c3nc4ccccc4[nH]3)c2)cc(-c2nc3ccccc3[nH]2)c1
active: HT29 colon 5.53% | U251 CNS 6.76% | PC-3 prostate -13.1% | SK-MEL-5 melanoma -81.5% | UACC-62 melanoma 8.55% | LOX IMVI melanoma -27.8% | SK-MEL-2 melanoma 9.28% | EKVX NSCLC 2.5% | UO-31 renal 3.69% | ACHN renal 6.47% | A498 renal 9.68% | CCRF-CEM leukemia -18.9% | MOLT-4 leukemia -13.5%
inactive: HCT-15 colon 12.3% | SNB-75 CNS 31.4% | SNB-19 CNS 22.3% | SK-MEL-28 melanoma 18.7% | SN12C renal 26.4% | TK-10 renal 25.7% | CAKI-1 renal 36.4%

CN(C)CCCNC(=O)c1cncnc1Nc1ccc2c(ccn2Cc2cccc(F)c2)c1
inactive: HCT-15 colon 63.2% | HT29 colon 39.1% | SNB-75 CNS 78% | SNB-19 CNS 92.5% | U251 CNS 68.9% | PC-3 prostate 86% | SK-MEL-5 melanoma 91.4% | UACC-62 melanoma 100% | LOX IMVI melanoma 76.7% | SK-MEL-28 melanoma 89.6% | SK-MEL-2 melanoma 107% | EKVX NSCLC 96.6% | SN12C renal 84.9% | UO-31 renal 71.5% | TK-10 renal 103% | ACHN renal 102% | CAKI-1 renal 83.7% | A498 renal 32.7% | CCRF-CEM leukemia 67% | MOLT-4 leukemia 72%

O=C1OCC2=C1C(c1ccccc1)c1cc3c(cc1N2CCO)OCCO3 (stereo not given)
inactive: SNB-19 CNS 12.8% | PC-3 prostate 17.3% | UACC-62 melanoma 14.5% | LOX IMVI melanoma 34.6% | SK-MEL-28 melanoma 32.6% | SK-MEL-2 melanoma 57.3% | EKVX NSCLC 48.4% | SN12C renal 35.1% | UO-31 renal 68.4% | TK-10 renal 63.5% | ACHN renal 36.7% | CAKI-1 renal 51% | CCRF-CEM leukemia 10.5% | MOLT-4 leukemia 21.4%
active: HCT-15 colon 7.18% | HT29 colon -35.9% | SNB-75 CNS -11.2% | U251 CNS 7.86% | SK-MEL-5 melanoma 4.37% | A498 renal -21.2%

O=C(Nc1cccnc1Nc1ccc(Cl)cc1)c1cn(Cc2cccc(Oc3ccccc3)c2)nn1
inactive: HCT-15 colon 25.6% | HT29 colon 27.2% | SNB-75 CNS 42.1% | SNB-19 CNS 50.1% | U251 CNS 39.4% | PC-3 prostate 35% | SK-MEL-5 melanoma 12.6% | UACC-62 melanoma 30.6% | LOX IMVI melanoma 31.1% | SK-MEL-28 melanoma 61.7% | SK-MEL-2 melanoma 61.8% | EKVX NSCLC 53.5% | SN12C renal 46.4% | UO-31 renal 31.9% | TK-10 renal 82.4% | ACHN renal 55.2% | CAKI-1 renal 53.6% | A498 renal 26.6% | CCRF-CEM leukemia 39% | MOLT-4 leukemia 28.8%

O=C1/C(=C/c2ccccn2)SC(=S)N1N1CCOCC1
inactive: HCT-15 colon 102% | HT29 colon 103% | SNB-75 CNS 90.4% | SNB-19 CNS 101% | U251 CNS 98.1% | PC-3 prostate 94.6% | SK-MEL-5 melanoma 99.2% | UACC-62 melanoma 92.8% | LOX IMVI melanoma 97.8% | SK-MEL-28 melanoma 105% | SK-MEL-2 melanoma 89.8% | EKVX NSCLC 90.6% | SN12C renal 93.6% | UO-31 renal 71.9% | TK-10 renal 98.5% | ACHN renal 99.5% | CAKI-1 renal 92.6% | A498 renal 102% | CCRF-CEM leukemia 84.2% | MOLT-4 leukemia 101%

Cc1ccccc1N1CCN(C(=S)c2ccccc2)CC1
inactive: HCT-15 colon 98.8% | HT29 colon 96.2% | SNB-75 CNS 84.7% | SNB-19 CNS 98.8% | U251 CNS 93.4% | PC-3 prostate 101% | SK-MEL-5 melanoma 96.8% | UACC-62 melanoma 82.9% | LOX IMVI melanoma 92.3% | SK-MEL-28 melanoma 109% | SK-MEL-2 melanoma 85% | EKVX NSCLC 96.1% | SN12C renal 96.6% | UO-31 renal 82.1% | TK-10 renal 108% | ACHN renal 106% | CAKI-1 renal 75.3% | A498 renal 101% | CCRF-CEM leukemia 114% | MOLT-4 leukemia 106%

Source: PubChem BioAssay (NCI)
